In PubChem BioAssay AID1347055 (National Center for Advancing Translational Sciences (NCATS), 2019):
Hit rate of the full screen: of about 54,000 compounds, about 120 (0.22%) were called active. About 8% were inconclusive and are not listed. Calls come from the whole dose curve; as a rule, active = well fitted inhibition curve with a large enough effect; inconclusive = small, poorly fitted or top-dose-only effect, or effect the other way; inactive = flat fitted curve, though single readings scatter. What follows is part of a selection rich in actives, with near analogues and random picks from the rest.

molecular target: Fumarate hydratase, mitochondrial (Homo sapiens) (UniProt P07954); assay: Identification of activators of human fumarate hydratase by quantitative high-throughput screening; settings: FH coupled MDH/diaphorase resazurin fluorescence, 15 min; series mostly up to 79.9 µM; activity change, negative = inhibition: at the top concentration; note: the screen sought activators but most active calls are inhibition curves; nearly all actives have a fitted effect of over 45% in size
Sequence (P07954 whole entry, looked up): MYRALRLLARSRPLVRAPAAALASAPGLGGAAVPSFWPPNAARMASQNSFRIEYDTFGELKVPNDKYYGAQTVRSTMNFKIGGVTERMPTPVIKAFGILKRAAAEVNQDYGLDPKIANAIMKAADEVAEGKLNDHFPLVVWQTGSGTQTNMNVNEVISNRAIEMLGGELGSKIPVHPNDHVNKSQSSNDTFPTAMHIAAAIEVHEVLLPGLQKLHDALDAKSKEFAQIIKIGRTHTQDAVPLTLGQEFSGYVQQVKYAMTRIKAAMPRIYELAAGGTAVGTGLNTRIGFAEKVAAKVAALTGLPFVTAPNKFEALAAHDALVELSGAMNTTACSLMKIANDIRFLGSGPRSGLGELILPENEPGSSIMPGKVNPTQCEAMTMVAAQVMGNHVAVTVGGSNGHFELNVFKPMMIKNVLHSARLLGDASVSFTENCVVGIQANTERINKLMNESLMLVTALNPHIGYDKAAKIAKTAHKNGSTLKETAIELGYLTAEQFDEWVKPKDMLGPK
% is set by controls: 0 for no effect and ±100 for the full control effect.

Activity change, negative = inhibition, inactive:
Cn1c(=O)c2c(n3c4ccccc4nc13)NC(=O)CC2c1cccc(Cl)c1 (stereo not given) -25.1%
CC(O)/C=C/C1(O)C2(C)COC1(C)CC(O)C2 (stereo not given) -5.68%
CC(C)CC(=O)O[C@@H]1O[C@H](CO)[C@@H](O[C@H]2O[C@H](C)[C@@H](N[C@H]3C=C(CO)[C@@H](O[C@H]4O[C@H](CO)[C@@H](O[C@H]5O[C@H](CO)[C@@H](O[C@H]6O[C@H](CO)[C@@H](O)[C@H](O)[C@H]6O)[C@H](O)[C@H]5O)[C@H](O)[C@H]4O)[C@H](O)[C@H]3O)[C@H](O)[C@H]2O)[C@H](O)[C@H]1O 8.78% [at 20.6 µM]
CNc1ccc(-c2nc(-c3ccccc3C)no2)cc1[N+](=O)[O-] 0.855%
C[C@H]1COCCN1c1cc(C2(S(=O)(=O)C3CC3)CC2)nc(-c2ccc(NC(=S)NCCO)cc2)n1 -2.67%
C=CC(C)(O)CC/C=C(\C)C(=O)OC1C(O)C(CO)OC(OC(=O)C23CCC(C)(C)CC2C2=CCC4C5(C)CCC(OC6OC(COC7OCC(OC(C)=O)C(O)C7OC7OC(COC(C)=O)C(O)C(O)C7OC(C)=O)C(O)C(O)C6OC6OCC(O)C(O)C6O)C(C)(C)C5CCC4(C)C2(C)C(O)C3O)C1OC1OCC(OC2OCC(O)C(OC3OCC(O)C(O)C3O)C2O)C(O)C1O (stereo not given) 3.1% [at 13.5 µM]
O=c1[nH]c2ccc(C#CCN3CCC(Cc4ccccc4)CC3)cc2[nH]1 -15.1%
O=C(Nc1ccc2nc(SCC(=O)N3CCCc4ccccc43)sc2c1)c1ccc(Cl)cc1 -13.7%
O=S(=O)(c1ccc(Cl)cc1)c1nnn2c1nc(NC1CCCC1)c1sccc12 -1.98%
CCOc1ccc(CNC(=O)c2cc(-c3ccc(Cl)s3)nc3ccccc23)cc1 12.2%
CC1C(=O)OCC2=CCN3CCC(OC(=O)C(C)(O)C1(C)O)C23 (stereo not given) 7.92% [at 53.3 µM]
COC(=O)C12C(=O)C(C)=C(O)C1(C)C(C)=CC1C3(CO)CCC(O)C(C)(C)C3CCC12C (stereo not given) 2.3% [at 53.3 µM]
CCOCCCNC(=O)c1cn(CC(C)C)c(=O)c2c1c1ccccc1n2C -9.65%
CCOc1ccccc1N(C)C(=O)c1cc2c(s1)-c1ccccc1OC2 -21.1%
COc1ccc(-c2cn3c(C)c(C(=O)Nc4cc(C)cc(C)c4)sc3n2)cc1 -2.84%
CC1CN(C(=O)N2CCC(C(=O)NCc3ccco3)CC2)c2cc(Cl)ccc2O1 (stereo not given) 2.28%
CC/C(=C(/CC)c1ccc(O)c(CN(CC)CC)c1)c1ccc(O)c(CN(CC)CC)c1 -1.42%
CCC(=O)N[C@@H]1Cc2ccccc2[C@H](c2ccccc2)C1 1.26%
Cc1cc(C)c(-n2cc(C)c3c(Cl)nc(C)nc32)c(C)c1 -2.66%
CO[C@H]1C[C@@H]2CC[C@@H](C)[C@@](O)(O2)C(=O)C(=O)N2CCCC[C@H]2C(=O)O[C@H]([C@H](C)C[C@H]2CC[C@@H](OP(C)(C)=O)[C@H](OC)C2)CC(=O)[C@H](C)/C=C(\C)[C@@H](O)[C@@H](OC)C(=O)[C@H](C)C[C@H](C)/C=C/C=C/C=C/1C -2.79% [at 53.3 µM]
